Measured values taken from PubChem BioAssay (NCATS).
Results filed as inconclusive are left out. The source made the active and inactive calls. Calls follow the shape of the dose curve; as a rule, active = well fitted curve in the direction sought with a large enough effect; inconclusive = small, poorly fitted or top-dose-only effect, or another doubt; inactive = no such curve, though single readings can be large; an effect the other way counts as inactive or inconclusive.

Experiments:
[1] = Quantitative High-Throughput drug screen in 47 multiple myeloma cell lines against the NCATS MIPE library collection: KMS27_JCRB cell viability assay (AID 1918970); also: nearly all actives have a fitted effect of over 30% in size
Method in brief: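 Luminescent ATP read-out (CellTiter-Glo, 5 min at room temperature) after 48 h compound exposure of 500 KMS27_JCRB cells per well; DMSO wells define full viability and media-only wells zero.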

[2] = Quantitative High-Throughput drug screen in 47 multiple myeloma cell lines against the NCATS MIPE library collection: KMS12BM_JCRB cell viability assay (AID 1918971); also: nearly all actives have a fitted effect of over 35% in size
Method in brief: (§1)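 Myeloma cell lines, 500 cells per well, exposed to MIPE 4.0 library compounds for 48 h at 37C, 5% CO2. Viability from ATP by CellTiter-Glo luminescence; normalised to DMSO (100%) and media-only (0%) wells.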

[3] = Quantitative High-Throughput drug screen in 47 multiple myeloma cell lines against the NCATS MIPE library collection: KMS12PE_JCRB cell viability assay (AID 1918972); also: nearly all actives have a fitted effect of over 30% in size
Method in brief: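 Steps: seed 500 cells per well; pin-transfer MIPE 4.0 library; incubate 48 h at 37C, 5% CO2, humidified; add CellTiter-Glo, 5 min room temperature; read luminescence.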

[4] = Quantitative High-Throughput drug screen in 47 multiple myeloma cell lines against the NCATS MIPE library collection: KMS21BM_JCRB cell viability assay (AID 1918974); settings: ATP luminescence, 48 h; viability: at 45.8 µM (top of the series) unless noted
Method in brief: (§2)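 Relative luminescence from CellTiter-Glo served as the viability signal, referenced to DMSO-treated (100%) and cell-free medium (0%) controls. Treatment lasted 48 hours at 37C with 500 cells per well.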

[5] = Quantitative High-Throughput drug screen in 47 multiple myeloma cell lines against the NCATS MIPE library collection: KMS26_JCRB cell viability assay (AID 1918975); also: nearly all actives have a fitted effect of over 45% in size
Method in brief: as §1

[6] = Quantitative High-Throughput drug screen in 47 multiple myeloma cell lines against the NCATS MIPE library collection: MMM1_PLB cell viability assay (AID 1918976); also: nearly all actives have a fitted effect of over 35% in size
Method in brief: (§3)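 Inhibition of viability over 48 h was scored by ATP content (CellTiter-Glo) in 500-cell wells. Zero and full viability were defined by media-only and DMSO-only wells.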

[7] = Quantitative High-Throughput drug screen in 47 multiple myeloma cell lines against the NCATS MIPE library collection: MOLP8_DSMZ cell viability assay (AID 1918977); also: nearly all actives have a fitted effect of over 45% in size
Method in brief: as §3

[8] = Quantitative High-Throughput drug screen in 47 multiple myeloma cell lines against the NCATS MIPE library collection: OCIMY1_PLB cell viability assay (AID 1918979); also: nearly all actives have a fitted effect of over 35% in size
Method in brief: as §3

[9] = Quantitative High-Throughput drug screen in 47 multiple myeloma cell lines against the NCATS MIPE library collection: MM1S_ATCC cell viability assay (AID 1918980); also: nearly all actives have a fitted effect of over 45% in size
Method in brief: as §3

[10] = Quantitative High-Throughput drug screen in 47 multiple myeloma cell lines against the NCATS MIPE library collection: MM1R_ATCC cell viability assay (AID 1918981); also: nearly all actives have a fitted effect of over 35% in size
Method in brief: as §3

[11] = Quantitative High-Throughput drug screen in 47 multiple myeloma cell lines against the NCATS MIPE library collection: LP1_DSMZ cell viability assay (AID 1918982); also: nearly all actives have a fitted effect of over 35% in size
Method in brief: as §3

[12] = Quantitative High-Throughput drug screen in 47 multiple myeloma cell lines against the NCATS MIPE library collection: KMS28PE_JCRB cell viability assay (AID 1918983); also: nearly all actives have a fitted effect of over 35% in size
Method in brief: as §3

[13] = Quantitative High-Throughput drug screen in 47 multiple myeloma cell lines against the NCATS MIPE library collection: L363_DSMZ cell viability assay (AID 1918984); also: nearly all actives have a fitted effect of over 40% in size
Method in brief: as §3

[14] = Quantitative High-Throughput drug screen in 47 multiple myeloma cell lines against the NCATS MIPE library collection: KMS34_JCRB cell viability assay (AID 1918985); also: nearly all actives have a fitted effect of over 40% in size
Method in brief: as §3

[15] = Quantitative High-Throughput drug screen in 47 multiple myeloma cell lines against the NCATS MIPE library collection: OCIMY5_PLB cell viability assay (AID 1918988); also: nearly all actives have a fitted effect of over 65% in size
Method in brief: as §3

[16] = Quantitative High-Throughput drug screen in 47 multiple myeloma cell lines against the NCATS MIPE library collection: OPM1_PLB cell viability assay (AID 1918989); also: nearly all actives have a fitted effect of over 40% in size
Method in brief: as §3

[17] = Quantitative High-Throughput drug screen in 47 multiple myeloma cell lines against the NCATS MIPE library collection: SKMM1_PLB cell viability assay (AID 1919863); settings: SKMM1 myeloma viability, CellTiter-Glo ATP, 48 h; viability: hits give low values; also: nearly all actives have a fitted effect of over 35% in size
Method in brief: as §3

[18] = Quantitative High-Throughput drug screen in 47 multiple myeloma cell lines against the NCATS MIPE library collection: NCIH929_DSMZ cell viability assay (AID 1918978); also: nearly all actives have a fitted effect of over 35% in size
Method in brief: as §3

[19] = Quantitative High-Throughput drug screen in 47 multiple myeloma cell lines against the NCATS MIPE library collection: KMS20_JCRB cell viability assay (AID 1918973); also: nearly all actives have a fitted effect of over 45% in size
Method in brief: as §2

[20] = Quantitative High-Throughput drug screen in 47 multiple myeloma cell lines against the NCATS MIPE library collection: OCIMY7_PLB cell viability assay (AID 1918987); also: nearly all actives have a fitted effect of over 65% in size
Method in brief: as §3
Potency is read from the fitted curve at half-maximal effect.

O=c1cc(N2CCOCC2)oc2c(-c3ccccc3)cccc12
inactive: Potency [1] | Potency [3] | Potency [4] | Potency [13]
active: Potency [2] 14.8 µM | Potency [5] 7.43 µM | Potency [6] 18.7 µM | Potency [7] 7.43 µM | Potency [8] 11.8 µM | Potency [9] 14.8 µM | Potency [10] 7.43 µM | Potency [11] 11.8 µM | Potency [12] 10.5 µM | Potency [14] 11.8 µM | Potency [15] 13.2 µM | Potency [16] 10.5 µM | Potency [17] 14.8 µM

CNC[C@H](O)c1ccc(O)c(O)c1
inactive: Potency [1] | Potency [18] | Potency [13]
active: Potency [2] 19.1 µM | Potency [5] 10.8 µM | Potency [6] 6.79 µM | Potency [7] 8.55 µM | Potency [8] 38.2 µM | Potency [9] 17.1 µM | Potency [10] 6.05 µM | Potency [11] 30.3 µM | Potency [12] 13.6 µM | Potency [14] 30.3 µM | Potency [17] 12.1 µM

CCN(CC)CCOc1ccc(Nc2ncc3cc(-c4c(Cl)cccc4Cl)c(=O)n(C)c3n2)cc1
active: Potency [1] 0.132 µM | Potency [2] 2.35 µM | Potency [3] 0.0105 µM | Potency [19] 0.001 µM | Potency [5] 5.26 µM | Potency [7] 0.059 µM | Potency [18] 1.87 µM | Potency [8] 2.96 µM | Potency [9] 2.35 µM | Potency [10] 1.32 µM | Potency [12] 1.18 µM | Potency [14] 0.166 µM | Potency [20] 1.48 µM | Potency [15] 0.105 µM | Potency [16] 0.0187 µM | Potency [17] 5.26 µM

CC[C@]1(O)C[C@H]2CN(CCc3c([nH]c4ccccc34)[C@@](C(=O)OC)(c3cc4c(cc3OC)N(C=O)[C@H]3[C@@](O)(C(=O)OC)[C@H](OC(C)=O)[C@]5(CC)C=CCN6CC[C@]43[C@@H]65)C2)C1
active: Potency [1] 0.0166 µM | Potency [2] 0.0019 µM | Potency [19] 0.0148 µM | Potency [5] 0.0372 µM | Potency [6] 1.05 µM | Potency [18] 0.0235 µM | Potency [8] 0.059 µM | Potency [12] 0.0047 µM | Potency [13] 0.132 µM | Potency [14] 0.0019 µM | Potency [20] 0.0235 µM | Potency [16] 0.0053 µM | Potency [17] 0.0053 µM

Nc1ccc(S(N)(=O)=O)cc1
inactive: Potency [1] | Potency [2] | Potency [3] | Potency [4] | Potency [5] | Potency [7] | Potency [18] | Potency [8] | Potency [9] | Potency [10] | Potency [12] | Potency [20] | Potency [15] | Potency [16] | viability [17] 120%

CC1Cc2ccccc2N1NC(=O)c1ccc(Cl)c(S(N)(=O)=O)c1 (stereo not given)
active: Potency [9] 16.6 µM
inactive: Potency [1] | Potency [2] | Potency [3] | Potency [7] | Potency [18] | Potency [8] | Potency [10] | Potency [14] | Potency [16]

C[C@H](Cc1ccc(O)c(O)c1)[C@@H](C)Cc1ccc(O)c(O)c1
active: Potency [1] 9.35 µM | Potency [2] 16.6 µM | Potency [5] 23.5 µM | Potency [6] 6.62 µM | Potency [7] 5.26 µM | Potency [18] 9.35 µM | Potency [8] 18.7 µM | Potency [9] 20.9 µM | Potency [10] 20.9 µM | Potency [13] 6.62 µM | Potency [14] 16.6 µM | Potency [15] 16.6 µM | Potency [16] 26.4 µM | Potency [17] 18.7 µM
inactive: Potency [12]

O=C(OC1C[C@H]2CC[C@@H](C1)[N+]21CCCC1)C(O)(c1ccccc1)c1ccccc1 (stereo not given in full)
inactive: Potency [1] | Potency [2] | Potency [4] | Potency [5] | Potency [7] | Potency [18] | Potency [10] | Potency [11] | Potency [12] | Potency [13] | Potency [20] | Potency [15] | Potency [16] | viability [17] 138%

CCCCCCCCOc1ccccc1C(=O)Nc1ccc(C(=O)OCC[N+](C)(CC)CC)cc1
active: Potency [1] 6.62 µM | Potency [2] 18.7 µM | Potency [19] 16.6 µM | Potency [5] 16.6 µM | Potency [6] 16.6 µM | Potency [7] 20.9 µM | Potency [18] 20.9 µM | Potency [13] 4.69 µM | Potency [14] 23.5 µM | Potency [15] 20.9 µM | Potency [16] 18.7 µM | Potency [17] 26.4 µM

C[C@H](Cn1cnc2c(N)ncnc21)OCP(=O)(O)O
inactive: Potency [1] | Potency [2] | Potency [19] | Potency [5] | Potency [7] | Potency [18] | Potency [10] | Potency [13] | Potency [14] | Potency [15] | Potency [16]

O=C1CCc2ccc(OCCCCN3CCN(c4cccc(Cl)c4Cl)CC3)cc2N1
inactive: Potency [1] | Potency [8] | viability [17] 132%
active: Potency [2] 11.8 µM | Potency [3] 5.26 µM | Potency [6] 20.9 µM | Potency [12] 18.7 µM | Potency [16] 18.7 µM

Nc1nc(Cl)nc2c1ncn2[C@H]1C[C@H](O)[C@@H](CO)O1
active: Potency [1] 0.296 µM | Potency [2] 0.0833 µM | Potency [4] 0.0935 µM | Potency [6] 4.69 µM | Potency [7] 0.0833 µM | Potency [18] 0.59 µM | Potency [9] 0.59 µM | Potency [10] 0.264 µM | Potency [20] 0.001 µM | Potency [16] 18.7 µM
inactive: Potency [11]

COCCCOc1ccnc(CS(=O)c2nc3ccccc3[nH]2)c1C (stereo not given)
inactive: Potency [1] | Potency [2] | Potency [3] | Potency [5] | Potency [18] | Potency [8] | Potency [10] | Potency [12] | Potency [13] | Potency [14] | Potency [16]

Cc1ccc(Nc2nccc(N(C)c3ccc4c(C)n(C)nc4c3)n2)cc1S(N)(=O)=O
active: Potency [1] 20.9 µM | Potency [2] 18.7 µM | Potency [3] 16.6 µM | Potency [5] 23.5 µM | Potency [13] 11.8 µM | Potency [20] 18.7 µM | Potency [15] 16.6 µM | Potency [16] 14.8 µM
